Laboratory results published in PubChem BioAssay (NCI).
About 83,000 compounds went through this panel and 20% of them were active in at least one assay; those are over-represented in the sample as a whole.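 Assay: single dose, 48 h. Readout: percent growth (0 = no net growth; negative = cell death). Active: <10.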 Values without a mark were called inactive. The source made the active and inactive calls.

Tested on: HL-60(TB) leukemia
Assay: NCI-60 one-dose screen, 48 h (100 = growth as untreated, 0 = no growth, -100 = all killed)
Settings: 10 µM unless noted

## Cc1[nH]nc2ccc3nc(-c4cnn(CCO)c4)c4c(c3c12)CCCC4
  growth: 36.9%

## CS(=O)(=O)Nc1cncc(-c2ccc3ncnc(NCc4ccccc4)c3c2)c1
  growth: 54.6%

## COc1ccc(/C(CSc2nnc(-c3c[nH]c4ccccc34)n2-c2ccccc2)=N/O)cc1
  growth: 3.87% (active)

## N#Cc1c(-c2ccc(Br)cc2)nc2n[nH]c(-c3ccc(Br)cc3)c2c1-c1ccc(C(F)(F)F)cc1
  growth: -26.2% (active)

## c1n[nH]cc1-c1nc2ccc3cn[nH]c3c2c2c1CCCC2
  growth: 94.4%

## CN(C)C(=O)c1cc(-c2ccc3ncnc(N4CCc5cc(F)c(Cl)cc54)c3c2)cnc1N
  growth: -73.8% (active)

## CCc1ccccc1NC(=O)N/C(N)=N/c1nc2ccccc2s1
  growth: -27.2% (active)

## COc1ccc(C(=O)c2cc(C(C)=O)c3c(C)cc(C)cn23)cc1
  growth: 78%

## CC(=O)OC[C@@]1(C)C2CC[C@]3(C)C(CC=C4C5CC(C)(C)CC[C@]5(C(=O)Nc5ccccc5)CC[C@]43C)[C@@]2(C)C[C@@H](OC(C)=O)[C@@H]1OC(C)=O (stereo partly drawn)
  growth: 22.6%

## Cn1cc(NC(=O)c2cc(NC(=O)c3ccc(/C=C/c4ccccc4)cc3)cn2C)cc1C(=O)NCCCN1CCOCC1
  growth: -37.6% (active)

## Nc1nc(Nc2ccc(Cl)cc2)n(Cc2cccc(Br)c2)n1
  growth: -14.2% (active)

## O=c1c(-c2nc(-c3ccccc3)c(-c3ccccc3)[nH]2)coc2ccc(F)cc12
  growth: 54.3%

## Cn1cc(-c2cc(N)n3nc(-c4c[nH]c5ccc(Br)cc45)cc3n2)c2cccnc21
  growth: -49.9% (active)
